Assay results taken from PubChem BioAssay (NCATS).
Results filed as inconclusive are left out. Calls of active or inactive are those of the source. Calls come from the whole dose curve; as a rule, active = well fitted curve in the direction sought with a large enough effect; inconclusive = small, poorly fitted or top-dose-only effect, or another doubt; inactive = no such curve, though single readings can be large; an effect the other way counts as inactive or inconclusive. Peptide text beside a SMILES is read from it.

Assays:
[1] = target: Cellular tumor antigen p53 (Homo sapiens) (UniProt P04637); test: Primary qHTS for small molecule compounds that upregulate eGFP-tagged delta133p53alpha (in N-terminal) cells. (AID 2060322); conditions: NCI-H358 eGFP-delta133p53alpha fluorescence, 24 h; activation: hits give high values;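 note: cells pre-induced with doxycycline then dosed without doxycycline; 0% = DMSO vehicle and 100% = reference activator; nearly all actives have a fitted effect of over 75% in size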
Chain of Cellular tumor antigen p53 (Homo sapiens) (P04637 whole entry, looked up): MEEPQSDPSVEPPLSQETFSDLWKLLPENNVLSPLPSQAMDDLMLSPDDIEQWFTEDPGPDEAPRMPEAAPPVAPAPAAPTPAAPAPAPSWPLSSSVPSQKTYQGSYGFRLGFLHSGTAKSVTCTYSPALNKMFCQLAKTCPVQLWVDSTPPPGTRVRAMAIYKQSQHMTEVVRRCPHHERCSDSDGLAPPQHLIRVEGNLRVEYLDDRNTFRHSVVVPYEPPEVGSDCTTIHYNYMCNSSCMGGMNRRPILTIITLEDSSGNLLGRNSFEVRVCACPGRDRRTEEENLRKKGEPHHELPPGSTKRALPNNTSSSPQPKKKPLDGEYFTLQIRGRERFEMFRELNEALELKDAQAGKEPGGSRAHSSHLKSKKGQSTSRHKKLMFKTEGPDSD
Procedure, shortened: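 NCI-H358 cells pre-induced 24 h with 10 ng/ml doxycycline for eGFP-delta133p53alpha, plated dox-free and exposed 24 h at 37C to titrated compounds. Fixed, Hoechst-stained; gated GFP peak intensity by laser scanning cytometry, normalized to DMSO (0%) and 57.5 uM 5-azacytidine (100%).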

[2] = target: Aldehyde dehydrogenase, mitochondrial (Homo sapiens) (UniProt P05091); test: qHTS for Inhibitors of the Aldehyde Dehydrogenase Family (ALDH2) Primary screen (AID 2061308); conditions: ALDH2 enzyme inhibition qHTS, 1536-well; series mostly up to 56 µM;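 note: plate controls were vehicle for no effect and reference inhibitor for full effect; nearly all actives have a fitted effect of over 55% in size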
[3] = target: Retinaldehyde dehydrogenase 3 (Homo sapiens) (UniProt P47895); test: qHTS for Inhibitors of the Aldehyde Dehydrogenase Family (ALDH1A3) Primary screen (AID 2061315); conditions: ALDH inhibition qHTS; series mostly up to 56 µM;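 note: plate controls were DMSO vehicle for no effect and reference inhibitor for full effect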

N[C@H]1C[C@H]1c1ccc(-c2cccc(O)c2)cc1
inactive: activation [1] 1.67% | Potency [2] | Potency [3]

C=C[C@H]1[C@H](O[C@@H]2O[C@H](CO)[C@@H](O)[C@H](O)[C@H]2O)OC=C(C(=O)OC)[C@H]1C/C=C(/C=O)[C@@H]1C(C(=O)OC)=CO[C@@H](O[C@@H]2O[C@H](CO)[C@@H](O)[C@H](O)[C@H]2O)[C@@H]1C=C
inactive: activation [1] -22.1% | Potency [2] | Potency [3]

CC(C)=CCc1c(O)cc2oc3cc(C)cc(O)c3c2c1C
inactive: activation [1] -21.4% | Potency [2] | Potency [3]

COC(=O)C1=COC(OC2OC(CO)C(O)C(O)C2O)C2C(C)CC(=O)C12O (stereo not drawn)
inactive: activation [1] -4.46% | Potency [2] | Potency [3]

C[C@@H]1CC[C@@]23CC[C@]4(C)[C@@](C=CC5[C@@]6(C)CC[C@H](O)C(C)(C)C6CC[C@]54C)(OC2=O)C3[C@H]1C (stereo partly drawn)
inactive: activation [1] 12.2% | Potency [2] | Potency [3]

CC1CC(=O)C2C(O)(C1)CC(O)C13OC1c1c(O)cccc1C(=O)C23O (stereo not drawn)
inactive: activation [1] -1.53% | Potency [2] | Potency [3]

C=CC/C=C\C/C=C\CCCCCCCc1cccc(O)c1C(=O)O
inactive: activation [1] 8.04% | Potency [2] | Potency [3]

CC(=O)O[C@H]1C[C@@H](O)C(C)(C)C2C[C@@H](OC(C)=O)[C@@]3(C)C4=CCC(C(CO)CC(O)C5OC5(C)C)[C@]4(C)CCC3[C@]21C (stereo partly drawn)
inactive: activation [1] -9.16% | Potency [2] | Potency [3]

CC1(CO)CC(O)C2(C)CCC3(C)C(=CCC4C5(C=O)CCC(OC6OC(C(=O)O)C(O)C(O)C6OC6OC(C(=O)O)C(O)C(O)C6O)C(C)(C)C5CCC43C)C2C1 (stereo not drawn)
inactive: activation [1] -10.7% | Potency [2] | Potency [3]

CC(C)=CCC[C@](C)(O[C@@H]1O[C@H](CO[C@@H]2OC[C@@H](O)[C@H](O)[C@H]2O)[C@@H](O)[C@H](O)[C@H]1O)[C@H]1CC[C@]2(C)[C@@H]1[C@H](O)C[C@@H]1[C@@]3(C)CC[C@H](O[C@@H]4O[C@H](CO)[C@@H](O)[C@H](O)[C@H]4O[C@@H]4O[C@H](CO)[C@@H](O)[C@H](O)[C@H]4O)C(C)(C)[C@@H]3CC[C@]12C
inactive: activation [1] -8.33% | Potency [2] | Potency [3]

CCC(C)C(=O)OC1CC(O)C23C4OCC5(C(O)CC2C1(C)C(O)O4)C3C(=O)CC1(C)C(c2ccoc2)CC2OC215 (stereo not drawn)
inactive: activation [1] 22.1% | Potency [2] | Potency [3]

CC(=O)OC1(C)CC(O)C2(O)C=COC(OC3OC(CO)C(O)C(O)C3O)C12 (stereo not drawn)
inactive: activation [1] -16.8% | Potency [2] | Potency [3]

CCC(C)/C=C(C)/C=C/c1cc2c(cn1)C(=O)C(C)(OC(C)=O)C(O)=C2Cl (stereo not drawn)
inactive: activation [1] -6.11% | Potency [2] | Potency [3]

O=C(O)C(Cc1ccccc1)NC(=O)C1CCCN1 (stereo not drawn) (H-Pro-Phe-OH; configuration not given here)
inactive: activation [1] -13.7% | Potency [2] | Potency [3]

CC1(C)CCCC2(C)C1CC=C1C(=O)OC(O)C12O (stereo not drawn)
inactive: activation [1] -6.11% | Potency [2] | Potency [3]

CC(=O)C1=CCC2C3CCC4CC(O[C@@H]5O[C@H](CO)[C@@H](O[C@@H]6O[C@@H](C)[C@H](O)[C@@H](O)[C@H]6O)[C@H](O)[C@H]5O[C@@H]5O[C@H](CO)[C@@H](O)[C@H](O)[C@H]5O)CCC4(C)C3CCC12C (stereo partly drawn)
inactive: activation [1] -10.7% | Potency [2] | Potency [3]
